FBPA Giardia inh: Giardia lamblia aldolase inhibition; actives 0.71% (n = 290,000); purified Giardia FBPA; A8B2U2; AID 2451; Potency, µM (highest dose often 59.6 µM), usual class: inhibitors; further: nearly all actives have a fitted effect of over 55% in size
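40 nM FBPA preincubated 10 min at RT with compound (up to 57.5 uM final), then substrate plus GAPDH/TPI/NAD/arsenate coupling and diaphorase/resazurin added. Fluorescence read after 20 min at RT, 525/598 nm.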
LmPK inhibitor: LmPK (Leishmania mexicana) enzyme inhibition. Q27686. purified LmPK, Kinase-Glo ATP luminescence, 1 h. Potency, µM (highest dose often 57.5 µM), most hits filed as inhibitors. actives 0.37% (n = 290,000). AID 1721
Target sequence (Q27686 whole entry, looked up): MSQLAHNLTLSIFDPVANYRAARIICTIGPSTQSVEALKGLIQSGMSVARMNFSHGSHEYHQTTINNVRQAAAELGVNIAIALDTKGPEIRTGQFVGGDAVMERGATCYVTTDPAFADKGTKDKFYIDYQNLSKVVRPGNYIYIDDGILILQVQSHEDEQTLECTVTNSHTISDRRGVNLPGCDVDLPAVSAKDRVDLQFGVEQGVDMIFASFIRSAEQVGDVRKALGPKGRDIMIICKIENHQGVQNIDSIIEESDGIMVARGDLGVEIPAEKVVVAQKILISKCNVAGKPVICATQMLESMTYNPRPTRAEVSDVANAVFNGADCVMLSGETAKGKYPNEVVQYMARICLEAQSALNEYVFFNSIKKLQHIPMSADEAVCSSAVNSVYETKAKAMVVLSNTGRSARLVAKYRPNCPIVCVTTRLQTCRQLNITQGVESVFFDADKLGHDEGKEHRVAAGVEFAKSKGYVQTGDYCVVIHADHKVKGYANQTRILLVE
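Pyruvate kinase activity monitored as ATP production (luciferase luminescence). Conditions: 0.1 nM enzyme, 0.5 mM PEP, 0.1 mM ADP, 1 h, RT; normalized against uninhibited and no-enzyme wells.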
NS1 function inh: inhibitors of influenza NS1 protein function | Potency, µM (series often up to 46.1 µM) | actives 0.4% (n = 270,000); calls by dose curve; further: actives are rising curves; nearly all actives have a fitted effect of over 50% in size
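Growth recovery, yeast-based: influenza A NS1 expressed in S. cerevisiae causes slow growth, and suppressors are detected by OD600. The parent strain without NS1 is used as positive control.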
Shiga toxin inh: blocks Shiga toxin action in Vero cells | Vero cells, Shiga toxin protein synthesis inhibition reporter | actives 9.2% (n = 290,000) | inhibition, % at 38.7 µM; in the data active means inhibition mostly above about 28%, no sharp cut-off; inactive means mostly below about 43%
CHX counter: counter-screen for Shiga toxin inhibitors: cycloheximide protein synthesis inhibition; cell reporter, cycloheximide protein synthesis inhibition counterscreen; max response, %; actives 12% (n = 300,000); AID 2314; in the data active means max response mostly above about 13%, no sharp cut-off; inactive means mostly below about 14%; further: read at 38.3 µM for the half of the compounds with a filed dose
A number is an active result; [ ] = dose if it differs, or a comment. Compounds with a hit are over-represented: about 14% of the library has one in this group of screens. Unless noted, the call rests on the fitted dose curve; in most records, active means well fitted curve in the direction sought with a large enough effect; inconclusive means small, poorly fitted or top-dose-only effect, or another doubt; inactive means no such curve, though single readings can be large; an effect the other way counts as inactive or inconclusive.

Cc1ccc(N/C=C2\C(=O)C3(C)CCC2C3(C)C)cc1C (configuration not stated) was read as FBPA Giardia inh inactive, LmPK inhibitor inactive, Shiga toxin inh inactive and CHX counter 21.
Screening CCCNC(=O)/C=C/c1ccc(C(C)C)cc1 returned FBPA Giardia inh inactive, LmPK inhibitor inactive, NS1 function inh inactive, Shiga toxin inh 64 and CHX counter 47.
`CCOC(=O)c1sc2c(c1C)c(=O)n(CCO)c(=O)n2Cc1ccccc1` gave FBPA Giardia inh inactive, LmPK inhibitor inactive, NS1 function inh inactive, Shiga toxin inh inactive and CHX counter inactive.
`CC(C)(C)SCCNC(=O)COc1ccc(Cl)cc1` gave FBPA Giardia inh inactive, LmPK inhibitor inactive, NS1 function inh inactive, Shiga toxin inh inactive and CHX counter 11.0.
For COc1ccc(COC(=O)N/N=C2/C[C@@H](O)[C@@H](O)[C@@H]3[C@@H]4C(=O)N(c5cccc(Oc6ccccc6)c5)C(=O)[C@H]4CC[C@@H]23)cc1 the results were FBPA Giardia inh inactive[12.9 µM].
For CC(=O)c1ccc(NC(=S)N2CCC(Cc3ccccc3)CC2)cc1 the results were FBPA Giardia inh inactive, LmPK inhibitor inactive, NS1 function inh inactive, Shiga toxin inh inactive and CHX counter 17.
CCN(CC)c1ccc(NC(=O)C(C)C)cc1 was read as FBPA Giardia inh inactive, LmPK inhibitor inactive, NS1 function inh inactive, Shiga toxin inh inactive and CHX counter inactive.
For O=[N+]([O-])c1cccc(C2=N[C@@H](Cc3ccccc3)CO2)c1 the results were FBPA Giardia inh inactive, Shiga toxin inh active and CHX counter 53.
CCC1OC(=O)C(C)[C@@H](O[C@H]2C[C@@](C)(OC)C(O)C(C)O2)C(C)[C@@H](O[C@@H]2OC(C)CC(N(C)C)C2O)[C@](C)(O)CC(C)/C(=N\OCOCCOC)[C@H](C)C(O)[C@]1(C)O (some centres not stated) was read as FBPA Giardia inh inactive.
`CC(C)Oc1ccc(/C(O)=C2/C(=O)C(=O)N(Cc3cccnc3)C2c2ccco2)cc1` (configuration not stated) gave FBPA Giardia inh inactive, LmPK inhibitor inactive, NS1 function inh inactive, Shiga toxin inh 72 and CHX counter 62.
Screening COc1ccc(OCC(O)CNC(=O)c2ccccc2C(=O)O)cc1 (configuration not stated) returned FBPA Giardia inh inactive, LmPK inhibitor inactive, NS1 function inh inactive, Shiga toxin inh inactive and CHX counter inactive.
`CC(C)NC(=S)N/N=C/c1ccc2c(c1)OCCO2` gave FBPA Giardia inh inactive, LmPK inhibitor inactive, NS1 function inh inactive, Shiga toxin inh 53 and CHX counter 49.
Screening O=C(/C=C/c1ccc(Br)cc1)NC1CCCCCC1 returned FBPA Giardia inh inactive, LmPK inhibitor inactive, NS1 function inh inactive, Shiga toxin inh 62.3 and CHX counter 17.3.
O=S(=O)(Nc1cccc2ccccc12)c1cccs1 was read as LmPK inhibitor inactive, NS1 function inh inactive, Shiga toxin inh inactive and CHX counter 9.3.
`O=C(CCc1nnc(C2(c3ccc(Cl)cc3)CCC2)o1)NC1CC1` gave FBPA Giardia inh inactive, LmPK inhibitor inactive, NS1 function inh inactive, Shiga toxin inh inactive and CHX counter 14.
c1ccc(N2CCN(c3ccccc3)C2c2ccncc2)cc1 was read as FBPA Giardia inh inactive, LmPK inhibitor inactive, NS1 function inh inactive, Shiga toxin inh inactive and CHX counter inactive.
Screening O=C(N/N=C\c1cccnc1)c1ccc(Br)s1 returned FBPA Giardia inh inactive, LmPK inhibitor inactive, NS1 function inh inactive, Shiga toxin inh inactive and CHX counter 34.
Screening CCCCCNC(=O)c1ccc2c(c1)ncn2-c1ccc(OC)cc1 returned FBPA Giardia inh inactive, LmPK inhibitor inactive, NS1 function inh inactive, Shiga toxin inh inactive and CHX counter inactive.
`O=c1cc(-c2ccc(O)cc2)oc2cc(O[C@H]3OC(CO)C(O)C(O)C3O)cc(O)c12` (some centres not stated) gave FBPA Giardia inh inactive.
Screening COc1ccc(C(=O)N2CCCC(c3nc(-c4ccc(OC)c(OC)c4)no3)C2)c(OC)c1 (configuration not stated) returned FBPA Giardia inh inactive, LmPK inhibitor inactive, NS1 function inh inactive, Shiga toxin inh inactive and CHX counter inactive.
For COc1cccc(CNc2nnnn2C)c1 the results were FBPA Giardia inh inactive, LmPK inhibitor inactive, NS1 function inh inactive, Shiga toxin inh inactive and CHX counter inactive.
COc1ccc(/C=N/n2cncn2)cc1Cn1cc([N+](=O)[O-])cn1 was read as FBPA Giardia inh inactive, LmPK inhibitor inactive, NS1 function inh inactive, Shiga toxin inh inactive and CHX counter inactive.
For Cc1cccc(C)c1OCC(=O)N/N=C/c1cc2c(cc1[N+](=O)[O-])OCO2 the results were FBPA Giardia inh inactive, LmPK inhibitor inactive, NS1 function inh inactive, Shiga toxin inh inactive and CHX counter inactive.

Assay outcomes: PubChem BioAssay, National Center for Advancing Translational Sciences (NCATS)
